G9a inh = G9a (human) methyltransferase inhibition; Q96KQ7; G9a H3K9 monomethylation, AlphaScreen, 2 h; Potency, µM (series often up to 102 µM), without a hit: at the highest dose activity, negative = inhibition, actives largely listed as inhibitors; 8.8% of 350,000 active; AID 504332; note: % is set by controls: 0 for no effect and ±100 for the full control effect; nearly all actives have a fitted effect of over 75% in size
Target sequence (Q96KQ7 913-1193 limits assumed): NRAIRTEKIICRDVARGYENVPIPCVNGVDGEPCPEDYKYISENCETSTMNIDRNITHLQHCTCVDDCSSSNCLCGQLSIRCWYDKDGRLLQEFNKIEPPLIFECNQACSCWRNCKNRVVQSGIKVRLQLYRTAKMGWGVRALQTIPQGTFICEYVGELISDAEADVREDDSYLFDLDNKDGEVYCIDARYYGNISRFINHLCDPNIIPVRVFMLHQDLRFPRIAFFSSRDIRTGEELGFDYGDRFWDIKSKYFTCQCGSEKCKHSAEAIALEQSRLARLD
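Methyltransferase reactions run at room temperature for 2 h (20 nM enzyme, 500 nM biotin-H3K9 peptide, 20 uM SAM) after a 15 min compound preincubation; product detected by AlphaScreen beads and anti-H3K9me1 antibody.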
Sfp PPTase inh = blocks B. subtilis Sfp PPTase activity | Biochemical Sfp PPTase activity, qHTS | Potency, µM, for the others: largest response in the series, negative = inhibition, actives largely listed as inhibitors | 3.5% of 310,000 active | AID 1490;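 note: the enzyme is Sfp with the accession as filed and its product quenches rhodamine fluorescence; 0% = enzyme reaction without inhibitor and -100% = no enzyme wells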
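Buffer: 50 mM Hepes-Na pH 7.6, 10 mM MgCl2, 0.01% Nonidet P-40, 0.01% BSA. Enzyme 15 nM, pre-exposed to compound 15 min; substrates then added and fluorescence change tracked over 30 min.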
HP1b chromo inh = HP1-beta chromodomain-methylated histone interaction inhibition; 0.56% of 390,000 active; AlphaScreen HP1-beta / biotin-H3K9me3 peptide binding; Potency, µM (doses to about 114 µM), for the others: top-dose activity change, negative = inhibition, actives largely listed as inhibitors; P83916; note: nearly all actives have a fitted effect of over 70% in size
Target sequence (P83916 whole entry, looked up): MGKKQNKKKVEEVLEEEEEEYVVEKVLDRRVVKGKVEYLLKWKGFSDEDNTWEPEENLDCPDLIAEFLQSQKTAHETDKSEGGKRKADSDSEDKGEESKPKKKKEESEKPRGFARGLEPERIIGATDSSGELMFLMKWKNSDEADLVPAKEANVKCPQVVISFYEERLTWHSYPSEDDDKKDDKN
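Compound inhibition of the preformed complex between 50 nM HP1-beta and 50 nM biotinylated H3K9me3 peptide was read by AlphaScreen. Buffer was PBS pH 7.4 with 0.01% Tween-20. Incubations ran 30 min at room temperature, with 10 ug/mL donor/acceptor beads.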
JMJD2A Tudor inh = inhibitors of human JMJD2A Tudor domain. O75164. AlphaScreen JMJD2A-Tudor / H3K4me3 peptide binding. Potency, µM (highest dose often 114 µM), inactives show at the top dose activity change, negative = inhibition, actives largely listed as inhibitors. 4.4% of 390,000 active. AID 504339; note: % is set by controls: 0 for no effect and ±100 for the full control effect; nearly all actives have a fitted effect of over 50% in size
L3MBTL1 block = inhibitors of human L3MBTL1; 0.66% of 230,000 active; AlphaScreen L3MBTL1–H3K9me1 peptide binding; Potency, µM (highest dose often 57.1 µM), inactives show top-dose activity, negative = inhibition, most hits filed as inhibitors; note: % is set by controls: 0 for no effect and ±100 for the full control effect; nearly all actives have a fitted effect of over 60% in size
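AlphaScreen assay: L3MBTL1 (50 nM final) was preincubated 30 min at room temperature with biotinylated H3(1-15)K9me1 peptide (75 nM final), then 30 min with library compounds; streptavidin donor and nickel chelate acceptor beads (10 ug/mL final) added, 30 min dark.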
BAZ2B block = inhibitors of human BAZ2B bromodomain; Q9UIF8; AlphaScreen BAZ2B-H3K14Ac peptide displacement; Potency, µM (doses to about 114 µM), inactives show at the highest dose activity change, negative = inhibition, hits mostly inhibitors; 4.4% of 360,000 active; note: % is set by controls: 0 for no effect and ±100 for the full control effect; nearly all actives have a fitted effect of over 60% in size
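AlphaScreen displacement: compounds (up to 110uM) incubated 30 min at room temperature with a preformed 50 nM BAZ2B/50 nM biotinylated H3K14Ac peptide complex in PBS pH 7.4 with Tween-20. Donor and acceptor beads at 10 ug/mL final added, 20 min light-protected before reading.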
* marks the source's active call; other numbers are inactive results; i = inactive; ? = inconclusive; . = no result given; [ ] = dose if it differs, or a comment. Most compounds without a hit are left out; they make up all but 12% or so of the library. Calls come from the whole dose curve; as a rule, active = well fitted curve in the direction sought with a large enough effect; inconclusive = small, poorly fitted or top-dose-only effect, or another doubt; inactive = no such curve, though single readings can be large; an effect the other way counts as inactive or inconclusive. Potency is the fitted concentration of half-maximal effect.

SMILES | G9a inh | Sfp PPTase inh | HP1b chromo inh | JMJD2A Tudor inh | L3MBTL1 block | BAZ2B block
O=S(=O)(c1ccc(Cl)cc1)N1CCN(c2nc(Nc3cc(Cl)ccc3O)nc3ccccc23)CC1 | . | . | i | -34.0%[80.7 µM] | . | .
CNC1=C([N+](=O)[O-])CC([N+](=O)[O-])=C(N2CCNCC2)N1C | 44.7µM* | 19.2% | 8.8% | -12.2% | 15.0% | -0.9%
CCc1nc(SCC(=O)N2CCN(C(=O)c3ccco3)CC2)c2c3c(sc2n1)CCCC3 | 50.1µM* | 9.8% | -21.0% | ? | -6.2% | -10.9%
COc1cc2c(cc1OC)CN(CC(=O)Nc1ccc(S(=O)(=O)N3CCCC3)cc1)CC2 | . | 17.2% | 7.7% | -18.8% | . | ?
O=C(Cn1cnc2scc(-c3ccc(F)cc3)c2c1=O)NCC(c1ccco1)N1CCCC1 (stereo unspecified) | -4.6% | . | 1.6% | -25.5% | -2.2% | -2.0%
Fc1cccc(F)c1/C=C/c1ccc2ccccc2n1 | ? | -8.3% | 201.9% | 82.4% | 48.5% | 77.5%
CCOc1ccc(CCNC(=O)c2cc(=O)[nH]c3ccc(S(=O)(=O)N4CCCCC4C)cc23)cc1OCC (stereo unspecified) | -14.6%[59 µM] | . | 22.6% | -26.6% | . | -10.1%
Cc1ccc2c(c1)NC(=O)C(CC(=O)NCc1cccnc1)O2 (stereo unspecified) | 31.6µM* | ? | 43.6% | -7.7% | . | 3.4%
COc1ccc(OC)c(NC(=O)c2cc3c(s2)-c2ccccc2SC3)c1 | 25.9%[59 µM] | . | 23.8% | -5.7% | . | 6.9%
O=C(CN1CCN(S(=O)(=O)c2ccc(Cl)cc2)CC1)Nc1ccc(N2CCOCC2)cc1 | 56.2µM* | 3.3% | 16.4% | -21.4% | -0.2% | -27.3%
CN(C)c1nc(NNC(=O)c2ccccc2)nc(N(C)C)n1 | . | . | 17.0% | -8.3% | . | .
CCn1c(CN2CCN(c3cccc(C)c3C)CC2)n[nH]c1=S | 7.94µM* | 5.6% | 24.8% | -13.4% | -9.4% | -7.8%
C/C(=N\NC(=O)c1c(C)nc2ccccn12)c1ccc(O)cc1O | 28.2% | 8.0% | 34.3% | -31.8% | . | 1.78µM*
O=C(COC(=O)CCc1nc2ccccc2c(=O)[nH]1)Nc1ccc2c(c1)OCO2 | 56.2µM* | 10.6% | 40.7% | 2.7% | -10.2% | -17.1%
Cc1ccccc1NC(=O)CCS(=O)(=O)c1ccc(Br)s1 | 44.7µM* | 6.1% | -33.4% | -23.7% | . | ?
CC(C)N=C(NS(=O)(=O)c1ccc(Br)cc1)c1ccc(Cl)cc1 | -8.7%[0.501 µM] | 14.6% | 30.0% | -13.1% | 2.8% | 8.4%
COC(=O)[C@@H]1C[C@@]2(O)[C@@H](O)[C@@H](O)[C@@H](O)C[C@H]2N1Cc1cc(F)ccc1F | . | -23.3% | . | . | . | .
O=C(N=Nc1c(O)[nH]c2ccc([N+](=O)[O-])cc12)c1ccccc1Cl | ? | ? | 10.5% | ? | -4.3% | 56.2µM*
COc1ccc(-c2ccc(=O)n(CC(=O)Nc3ccc(N(C)C)cc3)n2)cc1 | 5.01µM* | . | ? | 56.2µM* | . | 31.6µM*
COc1ccc(NC(=O)c2cccc(N3CCCS3(=O)=O)c2)c(OC)c1 | -0.2%[59 µM] | . | 6.4% | -14.9% | . | -2.9%
Cc1c(Cl)cccc1NC(=O)CN1C(=O)COc2ccc(S(=O)(=O)N3CCCCCC3)cc21 | 5.1%[59 µM] | . | 39.0% | 9.2% | . | -0.4%
CN1CCN(S(=O)(=O)c2ccc(C#N)cc2)C(c2ccccc2)C1 (stereo unspecified) | ? | . | 46.5% | 8.4% | 5.6% | -3.9%
O=[N+]([O-])c1ccc(Cl)c(CN2CCC(O)CC2)c1 | 7.94µM* | 50.1µM* | 44.7µM* | 10µM* | -5.7% | 56.2µM*
CCOC(=O)c1cc(-c2ccccc2)n(CCC(=O)O)c1C | -1.9%[12.7 µM] | 18.2% | 16.3% | -28.8% | . | -35.3%
CCOc1ccc(C(=O)NCCCn2ccnc2)cc1 | -36.8%[12.7 µM] | 9.2% | 30.2% | 0.0% | 0.0% | -6.4%
SMILES | G9a inh | Sfp PPTase inh | HP1b chromo inh | JMJD2A Tudor inh | L3MBTL1 block | BAZ2B block
COc1ccc(-c2[nH]c(-c3ccc(OC)c(OC)c3)nc2SCC(=O)Nc2ccccc2)cc1 | -17.6%[59 µM] | . | -13.7% | ? | . | 2.3%
CC(C)c1cc2c(c(O)c1O)[C@@]13CCCC(C)(C)C1CC2OC3=O (stereo partly specified) | 0.891µM* | 3.98µM* | ? | 39.8µM* | . | -38.4%
CCn1cc(S(=O)(=O)c2ccc(OC)cc2)c(=O)c2cc(F)c(N3CCC(C)CC3)cc21 | -2.2%[59 µM] | . | 14.3% | -7.9% | . | 0.6%
Cc1ccc(OC(C)C(=O)N/N=C/c2ccccn2)cc1 (stereo unspecified) | 1.41µM* | -55.5% | 39.0% | -9.4% | 85.3% | 70.8µM*
Cc1cc(OCCN2CC(C)OC(C)C2)ccc1[N+](=O)[O-] (stereo unspecified) | 12.6µM* | -25.8% | ? | 2.82µM* | 3.2% | ?
CCN(CC(=O)Nc1cc(Cl)ccc1C)C(=O)CCS(=O)(=O)c1ccc(Cl)cc1 | ? | 17.5% | 39.8% | -11.8% | . | -1.4%
N/C(=N\OC(=O)c1cc([N+](=O)[O-])ccc1Cl)c1ccccn1 | . | -15.4% | 7.7% | ? | -12.3% | ?

Screening data from PubChem.
